Results taken from PubChem BioAssay (Tox21).
Records with an inconclusive call do not appear. Calls of active or inactive are those of the source. Unless noted, the call rests on the fitted dose curve; in most records, active means well fitted curve in the direction sought with a large enough effect in the repeat runs; inconclusive means weak or mixed curves; inactive means no such curve, though single readings can be large; an effect the other way counts as inactive or inconclusive.

How the values were obtained:
[1] = qHTS assay for small molecules that induce genotoxicity in human embryonic kidney cells expressing luciferase-tagged ATAD5 (AID 651632); further: nearly all actives have a fitted effect of over 15% in size
Outline: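 DMSO vehicle served as the control. HEK293T reporter cells, 16 hr at 37C, then 30 min Amplite at room temperature; ATAD5 induction is measured as luciferase activity.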

[2] = qHTS assay for small molecule agonists of the p53 signaling pathway - cell viability (AID 651633; calls by dose curve;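 further: p53RE-bla HCT reporter cells with a stable beta-lactamase p53 reporter; series mostly up to about 83 µM; nearly all actives have a fitted effect of over 30% in size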)
Outline: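 p53RE-bla cells were treated with compound for 16 hours at 37 C. Cytotoxicity was then measured as CellTiter-Glo luminescence after 30 min at room temperature.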

[3] = qHTS assay for small molecules that induce genotoxicity in human embryonic kidney cells expressing luciferase-tagged ATAD5 - cell viability (AID 651634; calls by dose curve; further: nearly all actives have a fitted effect of over 25% in size)
Outline: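 Here HEK293T cells with the ATAD5 luciferase reporter are incubated with test compounds for 15.5 hr, and cytotoxicity is then gauged by measuring protease activity in live cells using fluorescence.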

[4] = qHTS assay for small molecule disruptors of the mitochondrial membrane potential - cell viability (AID 720634; calls by dose curve;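 further: human HepG2 liver cancer cells; series mostly up to about 83 µM; nearly all actives have a fitted effect of over 20% in size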)
Outline: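 Viability of HepG2 cells is scored from ATP content by luminescence; cells are exposed to compound for 1 hr at 37 C and 5% CO2, then dosed with m-MPI dye before the CellTiter-Glo reagent.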

[5] = qHTS assay to test for compound auto fluorescence at 590 nm (red) in HepG2 cells (AID 720674)
Outline: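 HepG2 cells, 2,000 per well in MEM with 10% FBS, attached overnight at 37 C, then got 23 nL compound or DMSO. After 1 hr at 37 C, 5% CO2, red fluorescence was read at 540/590 nm against Rose Bengal sodium as reference.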

[6] = qHTS assay to test for compound auto fluorescence at 535 nm (green) in HepG2 cells (AID 720675)
[7] = qHTS assay to test for compound auto fluorescence at 460 nm (blue) in HEK293 cells (AID 720678)
Outline: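 HEK293 cells (2,000 per well, medium with 10% dialyzed FBS) attached for 4-5 hr at 37C, then received compound and stood overnight at 37C, 5% CO2. Blue fluorescence was read at Ex/Em 405/460 nm and expressed relative to triamterene.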

[8] = qHTS assay to test for compound auto fluorescence at 590 nm (red) in HEK293 cells (AID 720679)
Outline: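 HEK293 cells (2,000/well, medium with 10% dialyzed FBS) attached for 4-5 hr at 37C, received 23 nL compound and were incubated overnight at 37C, 5% CO2. Red fluorescence was then read at 540/590nm Ex/Em, referenced to Rose Bengal sodium.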

[9] = qHTS assay to test for compound auto fluorescence at 535 nm (green) in HEK293 cells (AID 720680)
[10] = qHTS assay to test for compound auto fluorescence at 460 nm (blue) in HEK293 cell free culture (AID 720681)
Outline: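 Compounds were added to cell-free DMEM with 10% FBS and fluorescence read directly. The blue channel used 405 nm excitation and 460 nm emission, with triamterene as the reference fluorophore.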

[11] = qHTS assay to test for compound auto fluorescence at 535 nm (green) in HEK293 cell free culture (AID 720682)
Outline: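 Using fluorescein as calibrant, autofluorescence was quantified at 485/535 nm in cell-free DMEM containing 10% FBS after pintool addition of compound or vehicle.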

[12] = qHTS assay to test for compound auto fluorescence at 590 nm (red) in HEK293 cell free culture (AID 720683)
Outline: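 Cell-free wells of DMEM with 10% FBS received compound, and intrinsic fluorescence was read at excitation/emission 540/590 nm. Values expressed as equivalence to Rose Bengal sodium.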

[13] = qHTS assay to test for compound auto fluorescence at 590 nm (red) in HepG2 cell free culture (AID 720684)
Outline: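 Rose Bengal sodium served as the reference for red signal. Test compounds were dispensed into serum-containing MEM (10% FBS) without cells, and plates were read at 540/590 nm.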

[14] = qHTS assay to test for compound auto fluorescence at 460 nm (blue) in HepG2 cell free culture (AID 720685)
Outline: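 Cell-free plates of MEM plus 10% FBS received 23 nL compound or DMSO vehicle; blue-channel (405/460 nm) intensity scored against triamterene as reference fluorophore.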

[15] = qHTS assay to test for compound auto fluorescence at 535 nm (green) in HepG2 cell free culture (AID 720686)
[16] = qHTS assay to test for compound auto fluorescence at 460 nm (blue) in HepG2 cells (AID 720687)
Outline: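 HepG2 cells in MEM with 10% FBS, attached overnight at 37 C, were exposed to compound or DMSO for 1 hr at 37 C, 5% CO2. Blue fluorescence was read at 405/460 nm, with triamterene as reference fluorophore.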

[17] = qHTS assay for small molecule disruptors of the mitochondrial membrane potential (AID 720635)
Outline: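 HepG2 cells exposed to compound 1 hr at 37C, then Mito-MPS dye 30 min. Ratio read of aggregate (540/590 nm) versus monomer (490/535 nm) fluorescence.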

[18] = molecular target: Glucocorticoid receptor (Homo sapiens) (UniProt P04150); assay: qHTS assay to identify small molecule agonists of the glucocorticoid receptor (GR) signaling pathway (AID 720691; active means well fitted activation curve with a large enough effect in the signal ratio in the repeat runs, not every such curve was filed as active; the % refers to the signal ratio)
Chain of Glucocorticoid receptor (Homo sapiens) (P04150 whole entry, looked up): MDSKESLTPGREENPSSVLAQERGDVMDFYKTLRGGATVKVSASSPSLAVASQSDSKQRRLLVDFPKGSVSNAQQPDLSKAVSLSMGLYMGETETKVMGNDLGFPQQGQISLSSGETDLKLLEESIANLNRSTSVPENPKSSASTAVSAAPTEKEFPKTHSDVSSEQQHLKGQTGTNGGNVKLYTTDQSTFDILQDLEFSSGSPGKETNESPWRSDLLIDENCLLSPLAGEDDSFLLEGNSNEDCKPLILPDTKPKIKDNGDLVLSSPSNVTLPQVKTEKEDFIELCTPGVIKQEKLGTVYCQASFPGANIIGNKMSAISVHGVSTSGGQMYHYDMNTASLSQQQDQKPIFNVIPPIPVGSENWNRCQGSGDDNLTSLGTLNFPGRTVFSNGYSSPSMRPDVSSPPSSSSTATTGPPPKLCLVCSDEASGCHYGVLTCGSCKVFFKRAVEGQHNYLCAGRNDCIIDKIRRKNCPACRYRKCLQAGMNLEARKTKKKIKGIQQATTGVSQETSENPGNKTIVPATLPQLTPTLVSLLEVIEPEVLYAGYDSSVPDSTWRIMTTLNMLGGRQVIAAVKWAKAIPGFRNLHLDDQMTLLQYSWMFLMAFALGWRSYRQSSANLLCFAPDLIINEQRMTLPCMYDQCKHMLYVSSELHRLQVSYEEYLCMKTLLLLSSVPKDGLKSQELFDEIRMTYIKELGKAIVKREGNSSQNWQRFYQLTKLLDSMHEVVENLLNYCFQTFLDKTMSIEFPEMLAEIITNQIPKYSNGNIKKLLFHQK
Outline: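 Compounds in DMSO, alongside positive controls, were added to GR-bla HeLa reporter cells and incubated 18 h at 37 C; GRE-driven beta-lactamase was detected by fluorescence after 2 h with FRET substrate at room temperature.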

[19] = molecular target: Glucocorticoid receptor (Homo sapiens) (UniProt P04150); assay: qHTS assay to identify small molecule antagonists of the glucocorticoid receptor (GR) signaling pathway (AID 720692; active means well fitted inhibition curve with a large enough effect in the signal ratio in the repeat runs, not every such curve was filed as active; the % refers to the signal ratio)
Outline: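 In a 1536-well cell format, compounds were added 4 h after seeding GR-bla HeLa cells, together with dexamethasone at 5 nM final; reporter activity was measured by FRET-substrate fluorescence following 18 h at 37 C.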

Measured: Potency

NCCNC(=O)c1ccc(Cl)cn1
not listed: [17] | [18] | [19]
inactive: all other assays above

Cc1ccc(N)cc1[N+](=O)[O-]
inactive: all assays above

Nc1ccn(C2CO[C@H](CO)O2)c(=O)n1 (some centres not stated)
not listed: [17] | [18] | [19]
inactive: all other assays above

CC(C)(C)OC(=O)N1C[C@@H](F)C[C@H]1C(=O)O
inactive: all assays above

CCCCCCCCCCCCCCC
inactive: all assays above

CCN(CC)C(=O)c1ccc(O)c(OC)c1
inactive: all assays above

COC(=O)c1ccc(C(=O)OC)c(C(=O)OC)c1
inactive: all assays above
